# Source: PubChem (several laboratories)
# PfHsp90 yeast 2: inhibits growth of yeast expressing Plasmodium falciparum Hsp90 | actives 0.32% (n = 310,000) | inhibition, % at 9.4 µM | S. cerevisiae expressing PfHsp90, BacTiter-Glo ATP, 48 h; yeast lacking PDR1 and PDR3 efflux regulators;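 active = every replicate shows inhibition above about 80%, whatever the replicate mean, limit read from the data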;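 also: 0% = DMSO neutral controls and 100% = 20 µM radicicol positive controls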
# tim23-1 inh: inhibits growth of tim23-1 mutant yeast; S. cerevisiae tim23-1 growth, BacTiter-Glo luminescence, 24 h; inhibition, % at 20 µM; actives 1.3% (n = 330,000); AID 463212;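 active = growth inhibition of the mutant yeast at or above 50%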;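 also: temperature-sensitive mutant grown at 25 °C; plate controls were DMSO-treated mutant yeast for no effect and medium wells lacking yeast for full effect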
# TIM10 inh: TIM10 yeast growth inhibition | inhibition, % at 10 µM | S. cerevisiae TIM10 strain growth, BacTiter-Glo luminescence, 24 h | AID 463195 | actives 1.4% (n = 330,000);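 active = inhibition of 40% or more at the single tested concentration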;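 also: wild-type TIM10 isogenic control strain grown at permissive 25 °C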
# SKKanGAS inh: inhibitors of SKKanGAS S. pyogenes growth in kanamycin (SK-promoter or general growth effect) | BacTiter-Glo, 6 h | inhibition, % at 7.5 µM | actives 1.3% (n = 300,000);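 active = mean replicate score, as percent of positive control median, at least 50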;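 also: strain carries kanamycin resistance gene driven by streptokinase promoter and grows in 40 µg/ml kanamycin; loss of luminescence reflects streptokinase promoter inhibition or plain growth inhibition; 0% = median of DMSO wells and 100% = positive control at its reference dose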
# tim10-1 inh: tim10-1 yeast growth inhibition; S. cerevisiae tim10-1 ts strain growth, BacTiter-Glo, 24 h; inhibition, % at 20 µM; actives 2.2% (n = 330,000);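 active = inhibition of at least 40%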;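 also: mutant grown at 25 °C; 0% = DMSO wells with yeast and 100% = wells holding no yeast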
# * = called active by the depositor; · = no result given. Only some compounds are listed: those with a hit (about 4.4% of all), similar ones and a draw of the others.
SMILES,PfHsp90 yeast 2,tim23-1 inh,TIM10 inh,SKKanGAS inh,tim10-1 inh
CCCC(=O)NC(c1ccc2c(c1)OCO2)c1cc(Cl)c2cccnc2c1O (centres undefined),99*,43,-16,62*,34
COc1ccc2oc(C(=O)OC(C)C(=O)NC3(C#N)CCCCC3)c(C)c2c1 (centres undefined),22,22,33,2,15
O=S(=O)(NC1=NCCCCC1)c1ccccc1Cl,-13,-9,-6,-6,-5
COc1cccc(/C=N/Nc2nc3ccccc3[nH]2)c1O,2,19,-3,79*,-6
CC1CN(Cc2ccccc2)c2nc3c(c(=O)n(C)c(=O)n3C)n2C1 (centres undefined),-14,15,-8,-5,-2
O=C(NC(=S)Nc1ccccc1Cl)c1csnn1,8,31,19,8,10
Cc1cc(NS(=O)(=O)c2ccc(NC(=O)CSc3nc4sc(C(=O)O)c(C)c4c(=O)[nH]3)cc2)no1,8,8,-8,6,-4
O=C1/C(=C\c2ccc(Cl)cc2)CCC1CNc1ccc(Cl)cc1 (centres undefined),147*,·,·,·,·
COc1cc2c(cc1OC)CN(C(=O)CCNC(=O)c1ccc(Br)cc1)CC2,-15,3,-7,·,5
CC(C)/C(=N/Nc1ccccc1[N+](=O)[O-])c1ccccc1,3,21,-11,56*,14
CCOc1ccccc1Nc1nc2ccccc2n1C(C)C,18,4,-6,17,9
CC[C@H]1OC(=O)[C@H](C)[C@@H](O[C@H]2C[C@@](C)(OC)[C@@H](O)[C@H](C)O2)[C@H](C)[C@@H](O[C@@H]2O[C@H](C)C[C@H](N(C)C)[C@H]2O)[C@](C)(O)C[C@@H](C)CN(C)[C@H](C)[C@@H](O)[C@]1(C)O,-19,-15,5,110*,6
N=C(N)c1ccc(Cl)cc1,8,4,16,3,-6
Cc1[nH]n(-c2ccccc2)c(=O)c1/C=N/NC(=O)c1ccc(O)cc1O,-27,-1,-44,102*,-7
Cc1ccc(-n2[nH]c(C)c(/C=N/NC(=O)c3ccc(O)cc3O)c2=O)cc1,12,29,-54,102*,-8
Cc1ccc(NC2=C(NC(=O)c3ccccc3)C(=O)c3ccccc3C2=O)cc1Cl,-8,41,22,74*,29
Cc1ccc2cc(CN(c3ccccc3)S(=O)(=O)c3ccccc3)c(=O)[nH]c2c1,-40,22,8,-8,13
Cc1cc(C(=O)NNC(=O)c2ccc(Cl)c(S(N)(=O)=O)c2)c(C)o1,8,-2,-4,·,-6
N=C1SC(c2ccccc2)C(=O)N1c1ncc(Cc2ccccc2Cl)s1 (centres undefined),-56,28,33,116*,33
COc1ccc(NC(=S)Nc2ccc3snnc3c2)cc1,109*,-21,0,3,24
CCOC(=O)c1oc2ccccc2c1COC(=O)C(C)NC(=O)c1ccco1 (centres undefined),·,13,-20,·,-5
CN(C)S(=O)(=O)n1cnc2ccccc21,-15,3,-1,5,7
CC[n+]1c(C=C2C=C(C)OC(C)=C2)sc2ccccc21,-9,-29,-3,5,-3
COc1ccc(C(=O)c2ccc(N3CCN(C4CC(=O)NC4=O)CC3)cc2)cc1F (centres undefined),4,14,-7,73*,9
CCOC(=O)/C(=N\Nc1ccc(Cl)cc1)c1csc(Nc2ccccc2)n1,-10,23,39,73*,39
SMILES,PfHsp90 yeast 2,tim23-1 inh,TIM10 inh,SKKanGAS inh,tim10-1 inh
CN(C)c1ccc(C2C=C(c3ccc(Cl)cc3OC(F)F)Nc3ncnn32)cc1 (centres undefined),-4,40,26,87*,31
Cc1nc(C)n(C(C)CNS(=O)(=O)c2ccc(Cl)cc2)n1 (centres undefined),21,-2,6,0,8
O=S(=O)(c1ccccc1)c1nc(-c2ccc(F)cc2)oc1N1CCOCC1,0,18,5,-3,-1
O=C(NCc1ccccc1)c1cc2ccccc2oc1=O,-4,9,5,-2,-1
COc1ccc(O)c(C2=Nc3ccccc3N=C(c3cccs3)C2)c1,7,25,9,60*,18
O=C(COc1ccc(F)cc1Cl)Nc1nc(-c2ccccn2)cs1,-94,33,0,110*,28
Cc1ccc(CN2CCC(CNC(=O)c3ccc(NC(=O)C4=CSCCO4)cc3)CC2)cc1,3,4,-14,4,3
